This is one part of a sample in which hits are shown more often than they occur.
FECH inh = inhibitors of human ferrochelatase; P22830; purified FECH, Ni-mesoporphyrin absorbance 550 nm; calls only at 10 µM (by protocol); hit rate 3.3% among 20,000; AID 1671448;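 active = enzyme reaction rate more than 3 SD below the solvent-only control wells on the same plate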;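 also: lower slope than DMSO wells means FECH inhibition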
Target sequence (P22830 whole entry, looked up): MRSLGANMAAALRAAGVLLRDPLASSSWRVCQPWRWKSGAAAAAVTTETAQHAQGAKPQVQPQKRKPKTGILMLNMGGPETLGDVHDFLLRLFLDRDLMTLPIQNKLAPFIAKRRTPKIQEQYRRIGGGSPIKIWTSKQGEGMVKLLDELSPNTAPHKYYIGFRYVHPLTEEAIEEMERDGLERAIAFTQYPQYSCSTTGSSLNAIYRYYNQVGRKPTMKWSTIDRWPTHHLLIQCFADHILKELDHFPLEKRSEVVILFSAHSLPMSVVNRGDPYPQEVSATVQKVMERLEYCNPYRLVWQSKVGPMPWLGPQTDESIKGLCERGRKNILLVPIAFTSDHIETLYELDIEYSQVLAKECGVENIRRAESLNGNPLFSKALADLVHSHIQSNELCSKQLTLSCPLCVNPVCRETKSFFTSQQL
Large screens that a line does not name were inactive.

CN(C)c1nc2ncnc(SCC(=O)Nc3ccc(F)cc3F)c2s1	none
CC(NC(=O)c1ccccc1)C(=O)N1CCC(c2nc(-c3ccc(F)cc3)no2)CC1 (stereo not drawn)	none
Cc1nc2ncnn2c(Sc2ccc(NC(=O)Nc3ccc(Cl)cc3)cc2)c1C	none
CC(=O)N1c2ccc(S(=O)(=O)N3CCOCC3)cc2CC1C(=O)NCCN1CCCC1 (stereo not drawn)	FECH inh active
COc1ccc(CNc2nc3nc(CNc4ccc(Cl)cc4)cc(=O)n3[nH]2)cc1	none
Cc1ccc(S(=O)(=O)NCCn2c(-c3ccc(F)cc3)nc3cccnc32)cc1	none
CCCc1cc(=O)n2[nH]c(CNc3ccccc3CC)nc2n1	FECH inh active
COc1cccc(Cl)c1-c1ccc2oc(C)nc2c1	none
Cc1nc(C(C)N(C)C(=O)c2cn(-c3ccccc3)nn2)c(C)s1 (stereo not drawn)	none
Cc1cccc(CN2CCN(CC(=O)Nc3ccc(C)cc3C)S2(=O)=O)c1	none
CCCCC1CCC(C(=O)Nc2cc(C)nn2-c2ncnc3c2cnn3-c2ccc(C)cc2C)CC1 (stereo not drawn)	none
NC(=O)C1(c2nc(CCc3ccccc3)nn2-c2ccccn2)CC1	none
COc1ccccc1C(=O)Nc1ccc(Nc2nc(C)cc(N(C)C)n2)cc1	none
Cc1ccc(C)c(OC(C)C(=O)NCc2nc(C)cc(=O)[nH]2)c1 (stereo not drawn)	none
CN(Cc1cc(C(C)(C)C)n[nH]1)Cc1coc2ccccc2c1=O	none
NCC1Cc2c(ccc3cc(-c4ccncc4)ccc23)O1 (stereo not drawn)	none
Cc1c(Cl)cccc1NCc1cc(=O)n2[nH]c(-c3ccc(C(C)(C)C)cc3)nc2n1	none
COc1ccccc1NC(=O)C1CCN(c2ccc(-c3cccs3)nn2)CC1	none
CCN1CCN(C(=O)CN2C(=O)C3CCCCN3c3ccc(C(=O)N(C)C)cc32)CC1 (stereo not drawn)	none
NS(=O)(=O)c1ccccc1NC(=O)NCc1ccc(F)cc1	FECH inh active
CCCc1nc2nc[nH]n2c(=O)c1NC(=O)Nc1cc(Cl)c(OC)cc1OC	none
CN(C)CC(=O)Nc1ccc(C(=O)Nc2cnc3n2CCCC3)cc1	none
OCC#Cc1csc(C2NCCc3[nH]cnc32)c1 (stereo not drawn)	none
Cc1cc(NCC2CCS(=O)(=O)C2)nc(-c2cccnc2)n1 (stereo not drawn)	none
Cc1ccccc1-c1cc(N2CCN(C(=O)NC(C)(C)C)CC2)ncn1	none
Cc1ccc(NC(=O)CN2CCN(Cc3ccccc3C)S2(=O)=O)c(C)c1	FECH inh active
Cc1ccc(C(=O)Nc2cc(C)nn2-c2ncnc3c2cnn3-c2cccc(Cl)c2)cc1	none
COc1ccc2oc(CNC(=O)c3cc(CC(C)C)[nH]n3)nc2c1	none
Cc1cc(C)c(CN2CCN(Cc3ccc(F)cc3)S2(=O)=O)c(C)c1	none
CSc1cccc(NC(=O)CN2CCCN(Cc3cccc(C)c3)S2(=O)=O)c1	none
CCc1c(C)nc2ncnn2c1Sc1ccc(NC(=O)c2cccc(C)c2)cc1	none
CCOC(=O)CCc1c(C)nc2nc(CNc3cccc(C(F)(F)F)c3)[nH]n2c1=O	FECH inh active
Cc1cc(NC(=O)c2ccc(F)c(F)c2)n(-c2ncnc3c2cnn3-c2cccc(C)c2C)n1	none
CC(C)(C)c1ccc(-c2nc3nc(CNc4cccc(C(F)(F)F)c4)cc(=O)n3[nH]2)cc1	none
COc1cc2cc(CN3CC(n4nc(C)cc4C)C3)c(=O)[nH]c2cc1OC	none
O=C(CC1CCN(Cc2ccccc2)CC1)Nc1cnc2n1CCCC2	none
C=Cc1ccc(Cn2c(=O)c3cnc(-c4ccc(OC)cc4)nc3n(CC)c2=O)cc1	none
Cc1cc(C)cc(Oc2cc(SCC(=O)Nc3ccc(F)cc3Cl)ncn2)c1	FECH inh active
COc1c(C)cnc(Cn2c(=O)c3cnc(-c4cccnc4)nc3n(C)c2=O)c1C	none
COc1ccc(NCc2cc(=O)n3[nH]c(-c4ccc(C(C)(C)C)cc4)nc3n2)cc1	none
Cn1cc(CN(Cc2ccc(CO)o2)C2CC2)cn1	FECH inh active
NC(=O)c1cncc(-c2ccccc2-c2ccccc2)c1	none
O=C1NCC2(CCN(Cc3c(C(=O)N4CCCC4)nc4ccccn34)CC2)O1	none
Cc1cc(C)cc(C(=O)Nc2cc(C)nn2-c2ncnc3c2cnn3-c2cccc(Cl)c2)c1	FECH inh active
CC(CCc1ccccc1)NC(=O)c1cn[nH]n1 (stereo not drawn)	none
O=C(Nc1cccc(N2CCCS2(=O)=O)c1)c1ccccc1C(F)(F)F	none
O=C(OC1CCCC1)c1ccc(NC(=O)C2COCCO2)cc1 (stereo not drawn)	none
O=C1c2cccnc2CN1C(CCn1cncn1)c1ccccc1 (stereo not drawn)	none
CC(C)c1cc(C(=O)NCCCc2csc(N)n2)n(C)n1	none
CN1CCN(C(=O)CN2C(=O)C3CCCCN3c3ccc(C(=O)N(C)C)cc32)CC1 (stereo not drawn)	none
CN1CCOC(CCNC(=O)c2cnc(-c3ccccn3)nc2)C1 (stereo not drawn)	none
CCCc1cc(=O)n2[nH]c(CNc3ccc(CC)cc3)nc2n1	none
NS(=O)(=O)c1ccc(NC(=O)c2csnn2)cc1	none
O=C1OCCN1CCNCC1(O)CCCN(Cc2ccc(F)c(F)c2)C1=O (stereo not drawn)	none
CCn1c(=O)n(Cc2cccc(Cl)c2)c(=O)c2cnc(-c3ccc(OC)cc3)nc21	FECH inh active
Cc1cccc(CN2CCN(CC(=O)Nc3c(C)cccc3C)S2(=O)=O)c1	none
Cc1ccc(C2=CC(c3ccc(Cl)cc3)n3nc(NC(=O)CC(C)C)nc3N2)cc1 (stereo not drawn)	FECH inh active
CN(Cc1ccccc1)Cc1cc(C(=O)N(C)CC2CCCN2C)no1 (stereo not drawn)	none
Cc1nc(SCc2nc(-c3ccc(OC(C)C)cc3)oc2C)[nH]c(=O)c1C	none
O=C1CC(C(=O)Nc2ccc(F)cc2)N=C(N2CCN(c3ccccn3)CC2)N1 (stereo not drawn)	none
COc1cccc(C(=O)N(Cc2nc3nc(C)c(Cl)c(C)n3n2)c2ccccc2)c1	none
CCc1ccc(NC(=O)CN2CCN(Cc3cc(C)ccc3C)S2(=O)=O)cc1	none
CN(CCc1ccccc1)Cc1cc(C(=O)N2CC[C@H](O)C2)no1	none
CC(=O)Nc1ccc(-c2nc(-c3ccc4c(c3)Sc3ccccc3C(=O)N4C)no2)cc1	none
Cc1ccc(C(=O)Nc2nc3n(n2)C(c2ccc(Cl)cc2)C=C(c2ccccc2)N3)cc1 (stereo not drawn)	none
CCCc1cc(=O)n2[nH]c(CNc3ccccc3OC)nc2n1	FECH inh active
O=C(c1cccnc1)N1CCC(N2CC[C@@H](c3ccc(F)cc3)[C@H](O)C2)CC1	none
COc1cc(OC)c(NC(=O)CN2CCCN(Cc3ccccc3)S2(=O)=O)cc1Cl	FECH inh active
CN1C(=O)c2ccccc2Sc2cc(-c3noc(CNC(=O)c4ccccc4)n3)ccc21	FECH inh active
Cc1cc(NC(=O)CN2CCN(CC3CC3)C(CCO)C2)ccc1Cl (stereo not drawn)	none
c1cnc2c(-c3nccn3CCc3cnc[nH]3)cccc2c1	none
Cc1ccc(CN2CCCN(CC(=O)Nc3ccc(C)cc3C)S2(=O)=O)cc1	none
CCCc1c(C)nc2ncnn2c1Sc1ccc(NC(=O)c2cccc(Cl)c2)cc1	FECH inh active
O=C(Nc1nc2n(n1)C(c1ccc(Cl)cc1)C=C(c1ccc(Cl)cc1)N2)c1ccco1 (stereo not drawn)	none
COCCn1c(CNC(=O)c2ccc(N(C)C)cc2)nc2cccnc21	none
Cc1ccc(CN2CCCN(CC(=O)Nc3ccc(C)cc3Cl)S2(=O)=O)cc1	none
Cc1ccc(NC(=O)CN2CCCN(Cc3ccc(Cl)cc3)S2(=O)=O)c(C)c1	none
COc1ccc(Nc2cc(C)nc(N3CCN(S(=O)(=O)c4ccc(-c5ccccc5)cc4)CC3)n2)cc1	none
CC(c1cccc(-c2ccc3nc[nH]c3c2)c1)N(C)C (stereo not drawn)	none
Cc1ccc(-c2nc(C(N)=O)c3c(n2)n(-c2ccc(C)c(C)c2)c(=O)n3C)cc1	none
